HT1080 IDH1KD tx: toxicity to HT-1080 IDH1 knockdown cells (counter line); AID 686971; 2% of 360,000 active; HT-1080 IDH1 knockdown viability, ATP luminescence, 48 h; Potency, µM (series often up to 46.1 µM), inactives show top-dose activity, negative = toxicity, hits mostly cytotoxic;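 note: potency is the fitted concentration of half-maximal effect; 0% = DMSO wells and -100% = cell-free medium wells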
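After a 2 h attachment period, IDH1KD HT-1080 cells took pin-transferred compound for 48 h at 37 °C; ATP-based luminescence after 10 min room-temperature reagent incubation reported viability.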
HT1080NT lethal: kills 2HG-producing HT-1080-NT fibrosarcoma cells | HT-1080-NT fibrosarcoma viability, CellTiter-Glo ATP luminescence, 48 h | Potency, µM (doses to about 46.1 µM), for inactives: at the highest dose activity, negative = less viability, usual class: cytotoxic | 1.6% of 360,000 active | AID 686970;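 note: NT is the 2HG producing partner of a matched IDH1 knockdown line; potency is the fitted concentration of half-maximal effect; 0% = DMSO-treated cells and -100% = media-only wells without cells; nearly all actives have a fitted effect of over 55% in size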
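Toxicity toward the 2HG-producing NT line was scored as %Activity, normalised to DMSO and no-cell wells, from CellTiter-Glo luminescence after 48 hours' treatment.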
IL1B secr inh: blocks inflammasome-driven IL-1 beta release | THP-1 LPS/ATP IL-1B secretion, AlphaLISA, 16 h; stronger effect = lower value | activity change, % at 57.5 µM | 4.7% of 360,000 active; in the data active = activity change below about -50%; inconclusive = mostly about -30% to -49%
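Secreted IL-1B measured by AlphaLISA bead assay after 16 h compound exposure of THP-1 cells; compounds (final up to 57.5 uM) added 1 h before LPS (250 ng/mL) and ATP (1.25 mM) stimulation; lower signal means less secretion.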
TDP1 cell CPT: DT40-hTDP1 cell growth loss with CPT; chicken DT40 Tdp1-/-;hTDP1 cells + 20 nM CPT, ATP luminescence, 48 h; Potency, µM (doses to about 46.2 µM), for inactives: at the top dose activity change, negative = growth inhibition, usual class: inhibitors; 12% of 420,000 active; AID 686979; note: potency is the fitted concentration of half-maximal effect; nearly all actives have a fitted effect of over 55% in size
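Cell growth measured by CellTiter-Glo luminescence after a minimum 48 h, 37 C compound exposure with 20 nM CPT in Tdp1-knockout DT40 cells stably expressing hTDP1, seeded 400/well; qHTS titration format.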
DT40 TDP1 no CPT: qHTS for Inhibitors of human tyrosyl-DNA phosphodiesterase 1 (TDP1): qHTS in cells in absence of CPT; Potency, µM (highest dose often 46.2 µM), for the others: top-dose activity change, negative = growth inhibition, usual class: inhibitors; DT40 Tdp1-/- hTDP1 cells, no CPT, ATP luminescence, 48 h; 15% of 420,000 active; note: potency is the fitted concentration of half-maximal effect; nearly all actives have a fitted effect of over 55% in size
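Camptothecin absent (DMSO only). Human TDP1-complemented DT40 knockout cells, 400 cells/well, 37 °C for minimum 48 hr; ATP measured via CellTiter-Glo, 30 min dark incubation, luminescence.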
* hit, by the source's call; u = inconclusive; x = no result shown; [ ] = remark or other dose. Compounds with a hit are over-represented: about 19% of the library has one in this group of screens. Unless noted, calls come from the whole dose curve; as a rule, active = well fitted curve in the direction sought with a large enough effect; inconclusive = small, poorly fitted or top-dose-only effect, or another doubt; inactive = no such curve, though single readings can be large; an effect the other way counts as inactive or inconclusive. Unless noted, % is set by controls: 0 for no effect and ±100 for the full control effect.

SMILES	HT1080 IDH1KD tx	HT1080NT lethal	IL1B secr inh	TDP1 cell CPT	DT40 TDP1 no CPT
COc1ccc(CC(=O)NCc2nc3cccnc3n2Cc2ccccc2)cc1	x	x	x	0.6%	u
Cc1ccc(SCCC(=O)OC(C(=O)NC(N)=O)C(C)C)cc1 (stereo unspecified)	11.4%	0.0%	23.3	16.4µM*	16.4µM*
Cc1ccc(S(=O)(=O)NC(CCc2ccccc2)CC(=O)C(C)(C)C)cc1 (stereo unspecified)	-12.7%	-16.2%	4.1	23.1µM*	16.4µM*
CCCCOC(=O)C1CN(c2ccccc2)N=C1C(=O)OCC (stereo unspecified)	3.3%	1.9%	0.1	23.1µM*	20.6µM*
COc1ccc(NC(=O)N2CCCc3cc(C)ccc32)c(OC)c1	-10.3%	17.3%	u	u	-23.0%
Cn1c(CC(=O)Nc2ccccc2F)nnc1SCC(=O)NC1CCCCC1	6.2%	12.0%	-4.1	4.1%	0.0%
C/C(=N\NC(=O)c1nnn(-c2nonc2N)c1CN(C)c1ccccc1)c1ccccc1O	u	u	92.9	8.2µM*	6.51µM*
CSCCC(C)N1CCC(Oc2ccc(C(=O)N3CCCC3)cc2)CC1 (stereo unspecified)	-8.5%	-3.6%	0.0	-4.5%	-2.0%
c1ccc2oc(-c3csc(NCC4CCCO4)n3)cc2c1 (stereo unspecified)	4.1%	-13.5%	-26.2	u	u
O=C(CN1C(=O)NC2(CCCCCCC2)C1=O)Nc1ccc(Cl)cc1	u	u	16.7	13µM*	14.6µM*
Cc1cccc(NC(=O)C(NS(=O)(=O)c2ccc3c(c2)CCC(=O)N3)c2ccccc2)n1 (stereo unspecified)	-8.0%	8.7%	3.6	-21.1%	-18.8%
N#C/C(=C(/O)c1ccc(F)cc1)c1nc2ccccc2s1	-27.9%	-7.0%	-26.3	18.4µM*	23.1µM*
Cc1nc2ccc(NC(=O)c3ccc(S(=O)(=O)N(C)c4ccccc4)cc3)cc2s1	u	-8.0%	-62.3*	u	23.1µM*
COC(=O)c1ccc2nc(-c3cccc(Br)c3)c(CC3CCCCC3)n2c1	-1.1%	7.6%	60.0	u	u
COc1cccc(/C=N/NC(=O)c2oc3nc(-c4ccccc4)cc(-c4ccco4)c3c2N)c1	3.3%	9.0%	-57.9*	-27.7%	13µM*
O=C(Nc1ccc(F)c(Cl)c1)C1CC2CCC1C2 (stereo unspecified)	-2.8%	-17.1%	-18.7	-28.5%	u
O=C(c1ccc(NC(=S)Nc2ccc(Cl)c(Cl)c2)cc1)N1CCCC1	-21.7%	-19.2%	-99.3*	u	u
O=[N+]([O-])c1ncccc1OCc1ccc(-c2ccccc2)cc1	-11.3%	-20.7%	-55.6*	u	16.4µM*
c1cc2ccc3ccc(CN4CCOCC4)c4ccc(c1)c2c34	-18.1%	-1.8%	-76.9*	u	u
COc1cc(C(=O)Nc2ccccn2)cc(OC)c1OC	7.9%	21.1%	-19.2	-1.3%	-7.7%
COc1ccc(-c2cc(C(=O)Nc3ccc(C(N)=O)cc3)c3ccccc3n2)cc1OC	u	u	0.0	u	5.8µM*
O=C(C1CCC1)N1CCc2cc(S(=O)(=O)NCCCN3CCCCC3)ccc21	3.4%	-15.9%	2.9	-10.7%	-8.3%
Cc1ccc2[nH]c3c(c2c1)CCN(C)C3	-2.1%	-3.3%	u	5.9%	-0.6%
Cc1cc(C(F)F)n2ncc(C(=O)O)c2n1	2.1%	0.6%	13.7	-0.1%	-0.2%
Cc1ccc(S(=O)(=O)N(Cc2ccccc2)c2ccccc2C(=O)Nc2ccccc2C(=O)NCc2ccco2)cc1	-5.4%	0.0%	-9.4	23.1µM*	u
SMILES	HT1080 IDH1KD tx	HT1080NT lethal	IL1B secr inh	TDP1 cell CPT	DT40 TDP1 no CPT
COc1ccc(C2/C=C\CN(Cc3ccco3)CC(=O)N2Cc2ccc(F)cc2)cc1 (stereo unspecified)	-2.5%	-0.3%	-0.5	u	u
O=C(NC1CC1)C1=COCCO1	5.2%	10.8%	-3.2	4.4%	-2.0%
O=C(NC1CCCCC1)C(c1cccnc1)N(C(=O)CCl)c1cccc(Cl)c1 (stereo unspecified)	1.84µM*	5.17µM*	-92.8*	2.06µM*	2.06µM*
CCCCCC(=O)N1C[C@@H](n2cc(C3CC3)nn2)[C@H](O)C[C@@H]1c1ccc(C)cc1	-11.7%	-4.6%	3.8	u	13µM*
O=C(/C=C/c1cc[n+](CC(=O)c2ccc3cccc4c3c2CC4)cc1)c1ccc2cccc3c2c1CC3	-24.6%	-24.6%	-8.4	u	u
COC(=O)c1cccc(CSc2nc3ccccc3[nH]2)c1	-11.8%	0.4%	3.1	u	16.4µM*
COc1ccc(OC)c(N2Cc3cc(C)c(C)cc3C2)c1	2.7%	-7.5%	-1.3	u	25.9µM*
CC(=O)Nc1ccc(SCCN2CC[C@@H](C(C)(C)C)CCC2=O)cc1	9.3%	0.6%	-18.1	u	12.6µM*
COc1ccc(CCNC(=O)CCc2ccccc2)cc1OC	3.6%	20.1%	x	3.3%	-26.4%
Cc1ccc(F)cc1NC(=O)/C=C/c1ccc(S(=O)(=O)N2CCOCC2)cc1	6.7%	11.0%	-23.6	u	u
C[C@H]1CN([C@@H](C)CO)C(=O)c2cccc(NC(=O)Nc3ccc(F)cc3)c2O[C@@H]1CN(C)Cc1ccc(C(=O)O)cc1	2.4%	0.0%	26.9	3.9%	6.4%
C#CCNC(=O)C1=C[C@H](c2cn(C(C)=O)c3ccccc23)C[C@H](OCc2ccc(CO)cc2)O1	-0.6%	-2.5%	-17.2	18.4µM*	16.4µM*
COc1ccc(CNC(=O)Nc2nc(C(N)CCc3ccccc3)cs2)cc1 (stereo unspecified)	u	18.4µM*	-56.1*	u	u
Cc1ccccc1C(=O)N1CCC(C(=O)Nc2ccc(C(C)C)cc2)CC1	-12.7%	0.0%	42.1	7.31µM*	5.17µM*
Cc1ccc(C(=O)CSc2nn3c(=O)c(C(C)(C)C)nnc3s2)cc1	6.0%	5.6%	-28.0	u	18.4µM*
CCOc1cccc(=O)c2c(C)n(CC(=O)c3ccccc3)c(C)c12	-4.4%	-7.1%	-59.4*	u	u
NNC(=O)c1sc2cc(C(F)(F)F)cnc2c1-c1cccnc1	-1.7%	-3.1%	22.7	32.4%	-5.4%
Cc1cc(C)cc(SCc2noc(C(=O)NCCC(C)C)c2C(=O)NCCC(C)C)c1	26.1%	21.0%	23.2	u	u
O=C(O)CN=C(Nc1cc(Cl)cc(Cl)c1)NC(c1ccccc1)c1ccccc1	u	u	-7.0	u	u
CCCCC(=O)O[C@]1(C(=O)CO)[C@H](C)C[C@H]2[C@@H]3CCC4=CC(=O)C=C[C@]4(C)[C@@]3(F)[C@@H](O)C[C@@]21C	x	x	x	18.8µM*	13.3µM*

High-throughput results from PubChem.
